Only some compounds are listed: those with a hit (about 3.5% of all), similar ones and a draw of the others.
GDH-TPI counter-1: inhibits GDH-TPI coupling enzymes, artifact for Mtb FBA screen. AID 588335. 360,000 compounds, 1.2% hits. inhibition, % at 4.8 µM. GDH-TPI coupled enzyme counterscreen, NADH absorbance; in the data active = inhibition above about 30%;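 also: 0% = DMSO wells and 100% = wells lacking the enzyme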
Mtb betalactam: beta-lactam sensitization of Mtb H37Rv | 330,000 compounds, 0.27% hits | inhibition, % at 25 µM | M. tuberculosis H37Rv growth with meropenem, percent inhibition; call rule not given here;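 also: growth measured after seven days incubation then overnight dye step; 0% = bacteria only wells and 100% = bacteria with antibiotic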
Mtb FBA inh: inhibitors of M. tuberculosis fructose-bisphosphate aldolase; P9WQA3; purified M. tuberculosis FBA, fluorescence read-out; inhibition, % at 1 µM; 360,000 compounds, 2.3% hits;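 also: 0% = vehicle and 100% = reference inhibitor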
Target sequence (P9WQA3 whole entry, looked up): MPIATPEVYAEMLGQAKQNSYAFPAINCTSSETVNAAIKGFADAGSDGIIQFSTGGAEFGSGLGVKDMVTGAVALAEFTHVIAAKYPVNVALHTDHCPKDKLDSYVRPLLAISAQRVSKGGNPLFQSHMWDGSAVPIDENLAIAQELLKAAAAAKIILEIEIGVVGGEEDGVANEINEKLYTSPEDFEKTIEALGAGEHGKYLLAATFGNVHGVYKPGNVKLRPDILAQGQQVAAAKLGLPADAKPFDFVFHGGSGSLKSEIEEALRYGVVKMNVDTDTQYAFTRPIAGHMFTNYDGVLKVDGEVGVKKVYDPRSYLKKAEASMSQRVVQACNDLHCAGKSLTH
UGM FP inh: Mtb UDP-galactopyranose mutase inhibition; P9WIQ1; inhibition, % at 10 µM; purified UGM, fluorescence polarization probe displacement; 320,000 compounds, 0.06% hits; AID 504406; in the data active = inhibition above about 10%, passing the limit was not always enough
Rv3671c protease: Rv3671c (M. tuberculosis) protease inhibition; P9WHR9; inhibition, % at 5.96 µM; 320,000 compounds, 0.048% hits; AID 2606; in the data active = inhibition above about 38%;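 also: extracellular domain of Rv3671c used as enzyme; 0% = enzyme with DMSO and 100% = no enzyme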
Mtb FBA inh conf: Mtb FBA inhibition, confirmed | inhibition, % at 1 µM | 5,600 compounds, 78% hits | shares compounds with Mtb FBA inh | purified M. tuberculosis FBA, fluorescence read-out;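 also: 0% = vehicle wells and 100% = reference inhibitor wells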
GDH-TPI counter-2: counter-screen for M. tuberculosis FBA inhibitors: GDH-TPI coupled enzyme inhibition; shares compounds with Mtb FBA inh; GDH-TPI coupled enzyme counterscreen, fluorescence; inhibition, % at 1 µM; 5,600 compounds, 81% hits; AID 652141; in the data active = inhibition above about 10%
An asterisk follows results filed as active; x = not tested or not shown; + = active, no number. Rule as the data show it, unless noted: active = inhibition above about 27%; inactive = the rest.

SMILES	GDH-TPI counter-1	Mtb betalactam	Mtb FBA inh	UGM FP inh	Rv3671c protease	Mtb FBA inh conf	GDH-TPI counter-2
O=C(OC1CCOC1=O)c1cc(-c2cccs2)nc2ccccc12 (stereo not given)	6	-7	44*	2	-7	9	2
COc1ccc(C)cc1NC(=O)c1cccc(C(=O)Nc2cc(C)ccc2OC)c1	11	4	3	1	0	x	x
OC1CCC(Nc2ccn3nc(-c4cccc(OCc5ccccc5)c4)cc3n2)CC1 (stereo not given)	8	x	29*	x	x	54*	39*
CS(=O)(=O)NN1C(=O)c2ccccc2NC1c1cccc(O)c1 (stereo not given)	8	-8	41*	0	-5	112*	81*
COc1cc(OC)cc(-c2c(-c3ccc(F)cc3)c3cc(-c4ccc5[nH]ccc5c4)ccc3n2C)c1	25	-1	49*	-2	-8	-4	-5
COc1ccc(-c2nc3ncnn3cc2C)cc1F	-4	-7	73*	1	5	+	+
O=[N+]([O-])c1ccccc1S(=O)(=O)N1CCCC(C(F)(F)F)C1 (stereo not given)	19	1	41*	-1	4	46*	39*
COc1ccc2ccc(=O)oc2c1	16	-11	68*	0	9	88*	82*
Cc1ccc(CNC(=O)C2CSC3(C)CCC(=O)N23)cc1 (stereo not given)	1	-9	2	0	1	x	x
Cc1ccc(-c2nc3ccc(C(=O)O)cc3nc2-c2ccc(C)cc2)cc1	21	89	10	0	0	x	x
CN1/C(=C\C(=O)COC(=O)CNC(=O)c2ccc3ccccc3c2)C(C)(C)c2ccccc21	10	10	5	-1	-27	x	x
CC(C)OCCCNC(=O)c1c(N)n(CC2CCCO2)c2nc3ccccc3nc12 (stereo not given)	5	17	49*	-1	-12	+	+
CCOC(=O)C1CCCN(C(=O)C2COc3ccccc3O2)C1 (stereo not given)	4	x	2	x	x	x	x
CN(C)C(CNC(=O)c1cc(-c2ccco2)nc2ccccc12)c1ccccc1 (stereo not given)	10	-17	38*	5	0	9	-4
Cc1cccc(C(=O)c2ccccc2C(=O)O)c1O	11	-1	-2	1	8	x	x
Cc1ccc(S(=O)(=O)N(C)C)cc1NC(=S)Nc1cccc2ccccc12	-3	-3	34*	-3	-3	+	194*
COC(=O)c1[nH]c2ccc(Cl)cc2c1NC(=O)Oc1ccccc1	8	10	66*	2	-17	9	-4
CCOc1ccc(-n2nc(C(=O)NC3CCCCC3)c3ccccc3c2=O)cc1	6	8	1	3	-8	x	x
Cn1ncc(Br)c1NC(=O)CSc1ccc(Cl)cc1	-5	-10	0	-2	-3	x	x
O=c1[nH]c2cc3c(cc2cc1CN(CCN1CCOCC1)C(=S)NCC1CCCO1)OCO3 (stereo not given)	16	13	34*	3	2	124*	125*
Cc1ccc(-c2cc(C(=O)NCCc3ccc(S(N)(=O)=O)cc3)c3ccccc3n2)cc1	13	25	34*	-3	-64	177*	179*
O=C(Nc1cccc2ccccc12)N(CCO)C1CCS(=O)(=O)C1 (stereo not given)	3	6	61*	2	3	108*	105*
CCN(CC)c1ccc(/C=N/NC(=O)c2c[nH]c3ccccc23)cc1	30	3	24	1	25	x	x
Cc1nn(-c2ccccc2)nc1C(=O)OCC(=O)N1CCC(C)CC1	-1	79	28*	0	-5	94*	77*
CNc1ccc(-c2ccccc2CO)cn1	9	x	51*	x	x	45*	27*
CCCCCc1cc(O)c2c(C)cc(=O)oc2c1	22	-1	3	1	-29	x	x
Cc1ccsc1/C=N/NC(=O)C1C(=O)NCC1c1ccccc1 (stereo not given)	x	-4	x	0	3	x	x
Fc1ccc(C2C3=C(Nc4ncnn42)c2ccccc2OC3c2ccncc2)cc1 (stereo not given)	1	-5	37*	-1	-11	102*	64*
Cn1c(N)c(S(=O)(=O)c2ccc(Br)cc2)c2nc3ccccc3nc21	29	0	107*	0	-19	19	18*
C=C(C)COc1cc2oc(=O)c(CC(=O)N3C[C@H]4C[C@@H](C3)c3cccc(=O)n3C4)c(C)c2cc1Cl	23	-4	68*	1	4	2	-3
